# Measured values from ChEMBL document CHEMBL3433997, “St. Jude Leishmania screening dataset” (2016).
# What was measured:
# Type in all cases: functional
# [1] = biological target: Solute carrier family 2, facilitated glucose transporter member 1 (Homo sapiens) (UniProt P11166); assay: ST_JUDE_LEISH: Cytotoxicity at 2uM final concentration against transgenic Leishmania Mexicana promastigotes LmGLUT1 that are glucose transport deficient and complemented with the human glucose transporter GLUT1. Activity is measured by DNA content using SYBR green in vitro
# Solute carrier family 2, facilitated glucose transporter member 1 (Homo sapiens), sequence (P11166 whole entry): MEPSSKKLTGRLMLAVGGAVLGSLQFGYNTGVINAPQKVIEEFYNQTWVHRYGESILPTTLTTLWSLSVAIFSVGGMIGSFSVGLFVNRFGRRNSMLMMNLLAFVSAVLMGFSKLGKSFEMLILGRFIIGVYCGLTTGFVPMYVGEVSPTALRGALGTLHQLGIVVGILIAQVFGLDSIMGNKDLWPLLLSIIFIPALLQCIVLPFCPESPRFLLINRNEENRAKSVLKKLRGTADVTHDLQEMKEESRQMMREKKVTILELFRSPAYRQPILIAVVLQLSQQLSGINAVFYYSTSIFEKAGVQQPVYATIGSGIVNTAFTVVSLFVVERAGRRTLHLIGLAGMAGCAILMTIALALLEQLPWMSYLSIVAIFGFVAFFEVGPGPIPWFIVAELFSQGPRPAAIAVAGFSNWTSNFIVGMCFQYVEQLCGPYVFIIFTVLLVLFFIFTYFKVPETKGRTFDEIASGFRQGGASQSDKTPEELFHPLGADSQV
# [2] = biological target: Hexose transporter 1 (Plasmodium falciparum) (UniProt O97467); assay: ST_JUDE_LEISH: Cytotoxicity at 2uM final concentration against transgenic Leishmania Mexicana promastigotes LmPfHT that are glucose transport deficient and complemented with the Plasmodium falciparum hexose transporter. Activity is measured by DNA content using SYBR green in vitro
# [3] = biological target: Glucose transporter (Leishmania mexicana) (UniProt O61059); assay: ST_JUDE_LEISH: Cytotoxicity at 2uM final concentration against transgenic Leishmania Mexicana promastigotes LmGT2 that are glucose transport deficient and complemented with the L. Mexicana glucose transporter 2. Activity is measured by DNA content using SYBR green in vitro
smiles,measurement,setting,value
CC(C)(C)c1ccc(-c2ccccc2CNC(=O)c2cccc(O)c2)cc1,inhibition,[1],6.97%
same,inhibition,[2],6.5%
same,inhibition,[3],7.1%
CCN1CCN(CCCNc2c3ccc(Cl)cc3nc3ccc(OC)cc23)CC1,inhibition,[1],9.58%
same,inhibition,[2],9.46%
same,inhibition,[3],8.38%
Cc1cc(O)c(CN(C)Cc2ccc3c(c2)OCCO3)cc1C(C)C,inhibition,[1],4.86%
same,inhibition,[2],5.38%
same,inhibition,[3],2.54%
c1cncc(CCNCc2ccc(-c3cccc(-c4nc5ccccc5[nH]4)c3)cc2)c1,inhibition,[1],-0.73%
same,inhibition,[2],0.67%
same,inhibition,[3],-0.38%
O=C(Nc1cccnc1)c1cc(C(=O)Nc2cccnc2)cc([N+](=O)[O-])c1,inhibition,[1],0.86%
same,inhibition,[2],3.44%
same,inhibition,[3],0.83%
O=C(Nc1ccc(Cl)cc1)c1ccc(CN2CCCN(Cc3ccccc3)CC2)cc1,inhibition,[1],1.68%
same,inhibition,[2],3.72%
same,inhibition,[3],1.45%
CCCN(CCC)CCCOc1ccc(C(=O)c2c(-c3ccc(OCCCN(CCC)CCC)cc3)oc3ccc(Cl)cc23)cc1,inhibition,[1],70.8%
same,inhibition,[2],49.3%
same,inhibition,[3],31.1%
CN(Cc1ccc(NC(=O)CCC2CCN(C(=O)/C=C/c3ccc(Cl)c(Cl)c3)CC2)cc1)C1CCOCC1,inhibition,[1],4.84%
same,inhibition,[2],5.1%
same,inhibition,[3],-1.91%
Cc1ccc(C2CC(=O)CC(c3ccccn3)C2[N+](=O)[O-])cc1 (stereo not given),inhibition,[1],-0.44%
same,inhibition,[2],0.92%
same,inhibition,[3],-0.46%
OCC1CCN(Cc2cccc(-c3ccc(-c4nc5cc(C(F)(F)F)ccc5[nH]4)s3)c2)CC1,inhibition,[1],4.2%
same,inhibition,[2],4.88%
same,inhibition,[3],3.14%
O=c1cc(NCCNCc2cccc(-c3ccccc3)c2)[nH]c2ccccc12,inhibition,[1],4.41%
same,inhibition,[2],-0.15%
same,inhibition,[3],1.64%
CN1CCN(CCCN(Cc2csc(-c3ccc(CNCc4ccccc4)cc3)n2)C(=O)Nc2ccc3ccccc3c2)CC1,inhibition,[1],2.94%
same,inhibition,[2],4.46%
same,inhibition,[3],0.42%
O=S(=O)(NCCCN1CCOCC1)c1ccc2nccc(Nc3ccc(Oc4ccccc4)cc3)c2c1,inhibition,[1],-1.16%
same,inhibition,[2],-0.87%
same,inhibition,[3],-0.94%
O=C(c1ccc(-c2ccc(-c3nc4cc(C(F)(F)F)ccc4[nH]3)s2)cc1)N1CCN(CCc2ccccc2)CC1,inhibition,[1],5.29%
same,inhibition,[2],3.93%
same,inhibition,[3],4.62%
CN1CCN(CCCN(Cc2ccc(-c3ccc(CNCc4ccc5c(c4)OCO5)cc3)cc2)C(=O)Nc2ccccc2)CC1,inhibition,[1],11.6%
same,inhibition,[2],13.7%
same,inhibition,[3],11%
